# Columns and labels:
# Assay in all cases: PBM binding z-score (relative to random genomic background probes); higher = stronger binding; sequences stand for … in GC…GCGATTGACAGCGTAGAATGAAGG
# [1] = tested on: PPARg:RXRa DBDmut IVT, anti-RXR (DBD mutation: RXRa K156A/R161A, NR concentration 270 nM, RXRa partner concentration 90 nM)
# Outline: (§1)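 Random background probes are the reference for binding z-scores. These scores derive from regression-normalized fluorescence on custom Agilent 4×180K protein-binding microarrays incubated 1 h with ligand-free nuclear receptor dimers. Binding was detected with antibodies against each partner (one per run).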
# [2] = tested on: PPARg:RXRa IVT, anti-PPARg (NR concentration 270 nM, RXRa partner concentration 90 nM)
# Outline: as §1
# [3] = tested on: PPARg DBDmut:RXRa IVT, anti-PPARg (DBD mutation: PPARg1 K132A/R137A, NR concentration 270 nM, RXRa partner concentration 90 nM)
# Outline: as §1
# [4] = tested on: PPARg DBDmut IVT, anti-PPARg (DBD mutation: PPARg1 K132A/R137A, NR concentration 270 nM)
# Outline: as §1
# [5] = tested on: PPARg homodimer (NR concentration 180 nM)
# Outline: as §1
# [6] = tested on: PXR:RXRa (NR concentration 270 nM, RXRa partner concentration 90 nM)
# Outline: as §1
# [7] = tested on: PXR homodimer (NR concentration 270 nM)
# Outline: as §1
# [8] = tested on: RARa:RXR (NR concentration 270 nM, RXRa partner concentration 90 nM)
# Outline: as §1
# [9] = tested on: RARa homodimer (NR concentration 270 nM)
# Outline: as §1
# [10] = tested on: RARb:RXRa (NR concentration 270 nM, RXRa partner concentration 90 nM)
# Outline: as §1
Sequence,PBM binding z-score [1],PBM binding z-score [2],PBM binding z-score [3],PBM binding z-score [4],PBM binding z-score [5],PBM binding z-score [6],PBM binding z-score [7],PBM binding z-score [8],PBM binding z-score [9],PBM binding z-score [10]
TCTAGTTGGTCACGGAGGTCTCACACGACGGGTA,2.19,2.67,0.65,1.23,1.03,0.478,-0.307,0.619,-0.249,1.91
CCGACTGGGGCATAAGGGTACCATAAGCCAGCCC,1.55,1.97,-1.37,-1.11,-0.201,-0.472,-0.387,-0.246,-0.606,0.641
TGAATTAGGTTATAAGATCAGGGAACGTTGCAAA,5.05,4.53,1.08,1.15,1.14,-0.000172,0.301,-0.0809,1.34,0.576
GCTACTGGGGCATCAGCAGGTTACCATAACTTAA,5.96,5.52,0.447,0.741,0.599,0.0663,-0.537,0.497,-0.28,0.962
TCATATAGGTAAATGCTAGGTGGAAGTCCGATCT,3.98,2.01,1.68,0.774,0.237,0.234,0.0145,0.241,0.904,0.253
AGAATGAGGATATTAAGATCAGGGAATTGCGGTC,-0.168,0.03,0.947,0.486,-0.141,-0.209,0.0307,-0.171,0.578,-0.259
CCGACTGGGGCAAAGCTTACCATACTCAGTACGA,4.39,2.85,-0.291,-0.457,0.119,-0.708,-0.701,-0.665,-0.639,0.229
CCTTACGGCTCACTGACAGGTTATAGCATTTGGA,0.701,-0.612,0.0543,-0.0527,0.157,0.158,0.192,0.669,0.331,0.0996
CGTCCAAGGACAGAGAGGTCAGTGAATGCCGAGT,0.0804,0.561,-0.629,-1.01,1.79,3.01,3.16,2.48,0.679,3.33
CCTACTGGGCCAAACAGGTCATTGATGCCGATAA,4.31,3.92,0.0161,-0.301,1.42,1.37,0.801,1.71,0.102,1.68
CCTAGCAGGCCAATCTGGATCACTCAAGGCTTGA,1.73,0.817,-1.11,-1.19,-0.873,-0.635,-0.965,-0.47,-0.695,0.0834
CCTCGGCGGACAGAAGGTCAGAGCTGTCCGCTTT,-0.348,-0.163,-2.18,-2.03,0.787,1.26,-0.667,1.57,-0.497,2.52
GGAATGAGGGCAAGTTGATAGCAGAGTTTGATGG,4.98,3.82,1.16,-0.0155,1.37,1.05,1.87,0.695,0.0185,2.64
CCGACTGGGGCAAAGGTTTCCATACTCAGTACGA,5.1,4.87,-0.186,-0.49,0.0767,-0.0306,-0.339,0.0342,-0.339,0.737
GTTAGCAGGCCATTTGGGTCACTCAATGACGGGC,2.37,2.61,-0.276,-0.494,-0.0267,0.566,0.185,0.925,-0.249,1.52
TCTCGGAGGACACGAAAGGTCAGAGGTCGACATC,1.89,2.44,-0.583,-0.569,2.83,5.34,0.827,6.51,1.05,4.57
AGAATAAGGTTATACGTAGATCAGGGAAGAAAGT,2.81,1.19,1.32,1.1,0.729,1.03,0.578,1.66,0.976,1.64
CAAACTAGGTCAAAGTCAAAGTCGGTTTGTGCCA,8.48,8.78,4.97,3.93,1.7,1.63,-0.171,2.61,0.68,4.01
GCAGCTAGGTCAACTGATGGTCAGCTAAAGCTCG,4.33,4.15,-0.285,-1.01,1.13,1.2,-0.968,2.49,-0.66,4.24

Sequence,PBM binding z-score [1],PBM binding z-score [2],PBM binding z-score [3],PBM binding z-score [4],PBM binding z-score [5],PBM binding z-score [6],PBM binding z-score [7],PBM binding z-score [8],PBM binding z-score [9],PBM binding z-score [10]
AGACTGAGGTTACCAAAGATCAGGGAAACGCTTG,0.451,1.01,-0.133,-0.273,0.133,1.42,-0.0396,1.82,-0.111,2.08
ATCTCTAGGTAAAGATCGTTCAGTGAATGCAAAT,2.03,1.66,1.31,0.707,0.555,-0.16,0.0441,0.0862,0.49,-0.0299
TCGAGTAGGTTAGTCGGGACATTCAGCCAACATA,1.85,1.48,-0.367,-1.31,-0.431,-0.161,-0.242,0.166,-0.452,0.165
CCGACTGGGGCATAGGGTTACCATAAGCCAGCCC,2.48,3.41,-0.334,-1.39,0.589,0.141,-0.597,0.817,-1.05,1.25
ATCTGTAGGTAAAAGTTCAGTGAATCCCGAGGAT,1.88,3.51,0.891,0.681,1.13,2.01,1.1,2.07,1,2.38
ACAGAAAGGTGAGTGAAGGTAACTCAGCTGGACG,1.69,1.91,0.587,-0.401,0.248,0.345,-0.335,0.81,0.239,2.47
TCGAGTAGGTAAGGGGCATTCAGAATGGCGTCGA,1.59,0.472,-0.991,-1.03,0.148,-0.173,-0.537,-0.00481,-0.369,0.496
GATACAGGGTCAAGGCCAGAGCACGCGTATTGAT,2.49,4.08,0.585,0.0811,2.41,3.86,0.352,4.64,0.569,4.5
AGACAAAGTTCACTAGGTAACGTAAGATTCAGCT,2.37,4.14,1.01,0.842,1.94,3.7,2,2.91,0.576,4.83
CGTCCGAGGTCAGCAGGTCAGTGAAAGCGACGTG,3.37,4.16,0.747,0.472,4.76,4.43,0.531,5.55,1.59,5.15
CGAAATAGGTCAAGGACAGTGAATCTCCGCACGC,7.8,7.31,2.5,0.573,3.31,2.69,0.113,3.82,1.59,4.51
AATATTAGTTGACTTAGGGCAACCGATACGACGC,0.114,0.435,1.41,0.654,0.835,0.143,0.976,0.751,1.92,0.721
CCTACTGGGCCAAACGTCATTGATTCCAATGCTC,6.22,3.97,-0.542,-0.413,0.259,-0.508,-0.633,0.0892,-0.153,0.179
ATATGCAGGTTAGCTGGGGTCATTCAGACTAGGC,2.79,2.76,0.943,1.03,1.18,6.31,2.68,5.26,0.349,3.15
GCTGCTAGGACAGGTTGGTCAGCTAACGGGTACG,-0.0688,-0.79,-1.21,-0.812,-0.869,-0.739,-0.561,-0.833,-0.447,0.0113
ATCTCTAGGTAACTAAGTTCAGTGAATGCCGAAC,2.67,2.89,1.24,1.19,1.29,2.49,2.44,1.25,0.922,1.37
GCGACTGGGGCATGAGCAGGTTACCATAACTTAA,3.82,3.4,-0.58,-0.475,0.287,0.134,-0.328,0.416,-0.578,0.781
CCTACTGGCCCAAAAAGGTCATTGATGCCGATAA,0.453,1.52,-0.0321,-0.749,3.4,4.99,2.07,5.65,2.16,3.99
ACTTACGGGTCAACGAGATTATAGCACGCGTATA,3.56,4.11,1.69,2.1,2.79,3.31,0.376,4.37,1.47,4.23

# — the supplement of paper PMC6555819
